Assay results reported in PubChem BioAssay (EPA / NIEHS).
Results filed as inconclusive are left out. More than one record can exist for a structure, and the calls need not agree. Active and inactive are the calls of the source. How the source made its calls: active means hit-call score of the fitted dose curve at least 0.9, where 1 is the maximum; inconclusive means response in the unintended direction; inactive means score below 0.9. Peptide text beside a SMILES is read from it.

Target: Estrogen receptor (Homo sapiens) (UniProt P03372)
Test: NVS_NR_hER: NovaScreen (NVS) Nuclear Receptor Binding Assay for human Estrogen Receptor (ER) (AID 2283348)
How it was run: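 MCF7-derived receptor extract, radiolabelled ligand, competitive displacement. Read: scintillation counts at 18 h. DMSO = negative control/baseline. Primary 25 uM duplicate; follow-up concentration–response.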

Sequence of Estrogen receptor (Homo sapiens) (P03372 whole entry, looked up, the tested form may be a part): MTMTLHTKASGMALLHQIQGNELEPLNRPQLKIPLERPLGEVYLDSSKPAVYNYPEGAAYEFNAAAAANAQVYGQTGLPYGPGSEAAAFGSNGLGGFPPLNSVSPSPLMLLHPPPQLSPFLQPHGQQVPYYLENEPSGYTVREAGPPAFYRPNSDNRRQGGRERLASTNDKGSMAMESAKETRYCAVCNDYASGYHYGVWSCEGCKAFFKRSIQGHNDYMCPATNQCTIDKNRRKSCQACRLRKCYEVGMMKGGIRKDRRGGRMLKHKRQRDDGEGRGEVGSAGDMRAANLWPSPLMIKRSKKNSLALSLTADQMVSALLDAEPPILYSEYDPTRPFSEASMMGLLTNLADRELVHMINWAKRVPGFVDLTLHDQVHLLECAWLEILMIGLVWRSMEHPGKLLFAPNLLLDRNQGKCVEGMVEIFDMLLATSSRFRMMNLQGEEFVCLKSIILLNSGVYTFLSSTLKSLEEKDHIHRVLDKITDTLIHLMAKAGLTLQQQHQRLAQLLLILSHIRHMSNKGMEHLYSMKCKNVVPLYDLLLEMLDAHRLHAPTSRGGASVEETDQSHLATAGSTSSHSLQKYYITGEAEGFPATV

Compound	outcome	AC50
Oc1ccc(-c2ccccc2)c(Cl)c1	inactive	
COC(OC)(C(=O)c1ccccc1)c1ccccc1	inactive	25 µM (active)
CC(CCC(=O)O)(c1ccc(O)cc1)c1ccc(O)cc1		4.34 µM (active)
O=C(OCc1ccccc1)c1ccc(O)cc1		0.212 µM (active)
CN(C)Cc1cc(CN(C)C)c(O)c(CN(C)C)c1	inactive	
C=C1C[C@H]2[C@@H]3C=C(C)C4=CC(=O)CC[C@]4(C)[C@H]3CC[C@]2(C)[C@@]1(OC(C)=O)C(C)=O		0.0185 µM (active)
CCCCC/C=C\C/C=C\CCCCCCCC(=O)O		25 µM (active)
CCCCCCCCCC[N+](C)(CCCCCCCCCC)CCC[Si](OC)(OC)OC	inactive	

Target: Estrogen receptor (Homo sapiens) (UniProt P03372)
Test: OT_ER_ERaERa_1440: Odyssey Thera (OT) 24-hour HEK293T Protein-Complementation Assay for Estrogen Receptor-alpha/-alpha Homodimer (AID 2283349);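 further: hits raise fluorescence above DMSO for agonists and antagonists alike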
How it was run: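 Cells (HEK293T) carrying the fragment-tagged ERα LBD (aa 310-547) pair are treated with chemical for 24 hours. Nuclear and/or cytoplasmic fluorescence is then quantified on a laser scanning cytometer. Activity is scored as signal gain against DMSO.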

Compound	outcome	AC50
COC(=O)[C@H](Cc1ccccc1)NC(=O)[C@@H](N)CC(=O)O (H-Asp-Phe-OMe)	inactive	
CC(C)(C)NC(=O)[C@H]1CC[C@H]2[C@@H]3CC[C@H]4NC(=O)C=C[C@]4(C)[C@H]3CC[C@]12C		75 µM (active)
Oc1ccc(-c2ccccc2)c(Cl)c1	inactive	
CC1=NN(c2ccc(S(=O)(=O)O)cc2)C(=O)C1N=Nc1ccccc1 (centres undefined)	inactive	
CC(=O)OC1CCCCC1C(C)(C)C (centres undefined)	inactive	
O=C(O)c1cc(O)c2ccccc2c1O	inactive	
CC(CCC(=O)O)(c1ccc(O)cc1)c1ccc(O)cc1		55.5 µM (active)
O=C(OCc1ccccc1)c1ccc(O)cc1		37.3 µM (active)
Cc1ccc([N+](=O)[O-])cc1N	inactive	
CCCCNS(=O)(=O)c1ccccc1	inactive	
C/C=C/C=C/CCCCCCCO	inactive	
CN(C)Cc1cc(CN(C)C)c(O)c(CN(C)C)c1	inactive	
CCCCC(=O)O	inactive	
CCCCC(C=O)CC (centres undefined)	inactive	
C=C1C[C@H]2[C@@H]3C=C(C)C4=CC(=O)CC[C@]4(C)[C@H]3CC[C@]2(C)[C@@]1(OC(C)=O)C(C)=O	inactive	
CC(=O)OC(C)c1ccccc1 (centres undefined)	inactive	
CCCCNC(=S)NCCCC	inactive	
CCCCCCC=O	inactive	
CCCCC/C=C\C/C=C\CCCCCCCC(=O)O	inactive	
CCN1CN(CC)CN(CC)C1	inactive	
CCCCC(CC)COS(=O)(=O)O (centres undefined)	inactive	
CC1=CCC2CC1C2(C)C (centres undefined)	inactive	
CCOC(=O)c1ccc(C)cc1	inactive	
CCCCCCCCCC[N+](C)(CCCCCCCCCC)CCC[Si](OC)(OC)OC	inactive	
Nc1ccc(C(=O)O)cc1	inactive	
C1CNCCN1	inactive	
CCOC(=O)c1ccccc1C	inactive	
CCCCCCO	inactive	

Target: Estrogen receptor (Homo sapiens) (UniProt P03372)
Test: OT_ER_ERaERa_0480: Odyssey Thera (OT) 8-hour HEK293T Protein-Complementation Assay for Estrogen Receptor-alpha/-alpha Homodimer (AID 2283351);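 further: rise in fluorescence from reassembled reporter fragments on ERα LBD homodimer in nucleus or whole cell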
How it was run: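 HEK293T cells stably expressing a PCA pair of ER alpha LBD (residues 310-547) were dosed for 8 hours. The gain in fluorescence intensity, nuclear for agonists and whole-cell for antagonists, was measured by laser scanning cytometry against DMSO vehicle.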

Compound	outcome	AC50
COC(=O)[C@H](Cc1ccccc1)NC(=O)[C@@H](N)CC(=O)O (H-Asp-Phe-OMe)	inactive	
CC(C)(C)NC(=O)[C@H]1CC[C@H]2[C@@H]3CC[C@H]4NC(=O)C=C[C@]4(C)[C@H]3CC[C@]12C	inactive	
Oc1ccc(-c2ccccc2)c(Cl)c1		12.2 µM (active)
CC1=NN(c2ccc(S(=O)(=O)O)cc2)C(=O)C1N=Nc1ccccc1 (centres undefined)	inactive	
CC(=O)OC1CCCCC1C(C)(C)C (centres undefined)	inactive	
O=C(O)c1cc(O)c2ccccc2c1O	inactive	
CC(CCC(=O)O)(c1ccc(O)cc1)c1ccc(O)cc1	inactive	
O=C(OCc1ccccc1)c1ccc(O)cc1		18.9 µM (active)
Cc1ccc([N+](=O)[O-])cc1N	inactive	
CCCCNS(=O)(=O)c1ccccc1	inactive	
C/C=C/C=C/CCCCCCCO	inactive	
CN(C)Cc1cc(CN(C)C)c(O)c(CN(C)C)c1	inactive	
CCCCC(=O)O	inactive	
CCCCC(C=O)CC (centres undefined)	inactive	
C=C1C[C@H]2[C@@H]3C=C(C)C4=CC(=O)CC[C@]4(C)[C@H]3CC[C@]2(C)[C@@]1(OC(C)=O)C(C)=O	inactive	
CC(=O)OC(C)c1ccccc1 (centres undefined)	inactive	
CCCCNC(=S)NCCCC	inactive	
CCCCCCC=O	inactive	
CCCCC/C=C\C/C=C\CCCCCCCC(=O)O	inactive	
CCN1CN(CC)CN(CC)C1	inactive	
CCCCC(CC)COS(=O)(=O)O (centres undefined)	inactive	
CC1=CCC2CC1C2(C)C (centres undefined)	inactive	
CCOC(=O)c1ccc(C)cc1	inactive	
CCCCCCCCCC[N+](C)(CCCCCCCCCC)CCC[Si](OC)(OC)OC	inactive	
Nc1ccc(C(=O)O)cc1	inactive	
C1CNCCN1	inactive	
CCOC(=O)c1ccccc1C	inactive	
CCCCCCO	inactive	

Target: Estrogen receptor (Homo sapiens) + Estrogen receptor beta (Homo sapiens) (UniProt P03372+Q92731)
Test: OT_ER_ERaERb_0480: Odyssey Thera (OT) 8-hour HEK293T Protein-Complementation Assay for Estrogen Receptor-alpha/-beta Heterodimer (AID 2283352)
How it was run: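 Increase in mean fluorescence intensity, measured by laser scanning plate cytometry, reported ER-alpha/ER-beta LBD complementation in HEK293T cells after 8 h chemical exposure. DMSO served as baseline; basal signal is low, punctate and cytoplasmic.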

Sequence of Estrogen receptor (Homo sapiens) + Estrogen receptor beta (Homo sapiens) (P03372 whole entry, looked up): as the sequence (P03372 whole entry, looked up, the tested form may be a part) above
Sequence of Estrogen receptor (Homo sapiens) + Estrogen receptor beta (Homo sapiens) (Q92731 whole entry, looked up): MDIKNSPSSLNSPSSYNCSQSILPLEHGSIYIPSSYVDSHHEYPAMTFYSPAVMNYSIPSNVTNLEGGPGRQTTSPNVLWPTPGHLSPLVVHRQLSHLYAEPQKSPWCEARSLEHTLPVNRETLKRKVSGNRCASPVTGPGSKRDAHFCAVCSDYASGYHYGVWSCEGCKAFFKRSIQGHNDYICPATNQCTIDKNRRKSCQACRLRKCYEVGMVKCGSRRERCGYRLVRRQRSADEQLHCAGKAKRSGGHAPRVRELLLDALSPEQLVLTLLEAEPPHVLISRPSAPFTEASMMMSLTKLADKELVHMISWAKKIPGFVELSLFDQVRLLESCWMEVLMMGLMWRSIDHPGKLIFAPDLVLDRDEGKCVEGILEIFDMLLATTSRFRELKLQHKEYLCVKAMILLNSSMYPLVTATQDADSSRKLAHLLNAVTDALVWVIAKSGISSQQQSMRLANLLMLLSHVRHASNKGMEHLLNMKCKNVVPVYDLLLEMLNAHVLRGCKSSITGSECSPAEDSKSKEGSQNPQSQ

Compound	AC50	outcome
CC(CCC(=O)O)(c1ccc(O)cc1)c1ccc(O)cc1	39.1 µM (active)	
CCCCNS(=O)(=O)c1ccccc1		inactive
CCCCC(=O)O		inactive
CCOC(=O)c1ccc(C)cc1		inactive
Nc1ccc(C(=O)O)cc1		inactive

Target: Androgen Receptor/SRC-1 Co-activator, AR (gene 367) (UniProt P10275)
Test: OT_AR_ARSRC1_0960: Odyssey Thera (OT) 16-hour HEK293T Protein-Complementation Assay for Androgen Receptor/SRC-1 Co-activator (AID 2283353);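 further: actives raise the signal above DMSO so potency reflects increased AR and SRC-1 complex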
How it was run: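 Endpoint is gain-of-signal N/C fluorescence ratio in the 488 nm channel versus DMSO, from at least 400 cells per image, measured 16 h post-dosing. Cells: HEK293T stably carrying split-Venus AR/SRC-1 complementation constructs.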

Sequence of Androgen Receptor/SRC-1 Co-activator, AR (gene 367) (P10275 whole entry, looked up): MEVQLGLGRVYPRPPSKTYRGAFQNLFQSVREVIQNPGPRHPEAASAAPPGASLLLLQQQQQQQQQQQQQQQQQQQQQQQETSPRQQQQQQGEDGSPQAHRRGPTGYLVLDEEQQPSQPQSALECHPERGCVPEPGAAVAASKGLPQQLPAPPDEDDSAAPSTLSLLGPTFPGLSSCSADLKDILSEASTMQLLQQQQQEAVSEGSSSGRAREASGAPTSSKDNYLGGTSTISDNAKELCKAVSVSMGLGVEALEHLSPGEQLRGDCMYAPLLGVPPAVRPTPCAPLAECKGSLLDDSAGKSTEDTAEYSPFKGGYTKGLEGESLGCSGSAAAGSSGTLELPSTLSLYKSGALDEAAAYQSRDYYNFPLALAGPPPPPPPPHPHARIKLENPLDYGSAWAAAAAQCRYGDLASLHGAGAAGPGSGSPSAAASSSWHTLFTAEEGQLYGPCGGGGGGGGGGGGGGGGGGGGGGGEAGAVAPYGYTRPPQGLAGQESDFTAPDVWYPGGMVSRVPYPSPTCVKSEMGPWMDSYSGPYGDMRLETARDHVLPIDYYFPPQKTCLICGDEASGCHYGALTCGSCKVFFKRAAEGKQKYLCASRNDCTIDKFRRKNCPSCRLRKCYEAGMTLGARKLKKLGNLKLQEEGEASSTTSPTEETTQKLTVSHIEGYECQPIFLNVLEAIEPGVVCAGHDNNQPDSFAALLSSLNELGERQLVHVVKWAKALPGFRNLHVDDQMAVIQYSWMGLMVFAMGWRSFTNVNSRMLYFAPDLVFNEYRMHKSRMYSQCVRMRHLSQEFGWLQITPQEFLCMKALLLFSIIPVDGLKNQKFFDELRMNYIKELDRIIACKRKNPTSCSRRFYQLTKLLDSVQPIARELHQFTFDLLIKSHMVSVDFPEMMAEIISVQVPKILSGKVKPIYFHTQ

Compound	AC50	outcome
Oc1ccc(-c2ccccc2)c(Cl)c1	40 µM (active)	
CC(=O)OC1CCCCC1C(C)(C)C (centres undefined)		inactive
CN(C)Cc1cc(CN(C)C)c(O)c(CN(C)C)c1		inactive
C=C1C[C@H]2[C@@H]3C=C(C)C4=CC(=O)CC[C@]4(C)[C@H]3CC[C@]2(C)[C@@]1(OC(C)=O)C(C)=O	6.25 µM (active)	
